Hit rate of the full screen: of about 5,500 compounds, about 2,000 (36%) were called active. About 18% were inconclusive and are not listed. Cut-off read from the data, not from the text of the source: active = normalized growth mostly below about 0.91 (no sharp cut-off); inconclusive = no clear call, values can overlap the other calls; inactive = mostly above about 0.92. The list shows a part of the results.
Experiment: chemical genetic growth profiling, strain panel (AID 1159580);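 note: tested at 20 µM; growth read once vehicle control cultures reached saturation at 30 °C; 1 = growth at the plate median or of vehicle wells; lower values mean less growth of the strain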
Settings: growth OD

Measured: normalized growth

COC(=O)COc1ccc(C(C)=O)cc1
inactive: S. cerevisiae deletion strains, locus YAL013W, strain DEP1, stronger effect = lower value 1.01 | S. cerevisiae deletion strains, locus YBR229C, strain ROT2, stronger effect = lower value 0.988 | S. cerevisiae deletion strains, locus YDL101C, strain DUN1, stronger effect = lower value 0.96 | S. cerevisiae deletion strains, locus YDR150W, strain NUM1, stronger effect = lower value 0.977 | S. cerevisiae deletion strains, locus YEL061C, strain CIN8, stronger effect = lower value 1.01 | S. cerevisiae deletion strains, locus YGR078C, strain PAC10, stronger effect = lower value 1 | S. cerevisiae deletion strains, locus YGR229C, strain SMI1, stronger effect = lower value 0.992 | S. cerevisiae deletion strains, locus YHR030C, strain SLT2, stronger effect = lower value 1.02 | S. cerevisiae deletion strains, locus YHR087W, strain rtc3, stronger effect = lower value 1 | S. cerevisiae deletion strains, locus YJR043C, strain POL32, stronger effect = lower value 1.01 | S. cerevisiae deletion strains, locus YJR075W, strain HOC1, stronger effect = lower value 0.984 | S. cerevisiae deletion strains, locus YLR039C, strain RIC1, stronger effect = lower value 0.974 | S. cerevisiae deletion strains, locus YLR058C, strain SHM2 (second series), stronger effect = lower value 1 | S. cerevisiae deletion strains, locus YLR085C, strain ARP6, stronger effect = lower value 1.01 | S. cerevisiae deletion strains, locus YLR262C, strain YPT6, stronger effect = lower value 0.975 | S. cerevisiae deletion strains, locus YML094W, strain GIM5, stronger effect = lower value 0.952 | S. cerevisiae deletion strains, locus YMR219W, strain ESC1, stronger effect = lower value 1.01 | S. cerevisiae deletion strains, locus YMR263W, strain SAP30, stronger effect = lower value 1 | S. cerevisiae deletion strains, locus YNL153C, strain GIM3, stronger effect = lower value 1 | S. cerevisiae deletion strains, locus YNL298W, strain CLA4 (second series), stronger effect = lower value 0.977 | S. cerevisiae deletion strains, locus YNL322C, strain KRE1, stronger effect = lower value 0.991 | S. cerevisiae deletion strains, locus YNR030W, strain Alg12, stronger effect = lower value 0.98 | S. cerevisiae deletion strains, locus YOL006C, strain TOP1, stronger effect = lower value 0.999 | S. cerevisiae deletion strains, locus YPL055C, strain LGE1, stronger effect = lower value 0.992 | S. cerevisiae deletion strains, locus YPL241C, strain CIN2, stronger effect = lower value 1.07 | S. cerevisiae deletion strains, locus YPR135W, strain CTF4, stronger effect = lower value 0.935 | S. cerevisiae strains, strain wild type, stronger effect = lower value 0.99

— PubChem BioAssay AID1159580 (chemical genetic matrix, 2015)
